{"source": "PubChem BioAssay AID1578", "about": "(Sanford-Burnham Center for Chemical Genomics, 2009)", "note": "The whole screen tested about 290,000 compounds, of which about 3,000 (1%) were called active. The full list was thinned out, with actives kept by preference. Unmarked numbers belong to inactive results. Cut-off read from the data, not from the text of the source: active = inhibition mostly above about 36% (no sharp cut-off); inactive = mostly below about 34%.", "data": [{"test": "NOD1 signaling inhibitors, primary screen, cell-based, luminescence, uHTS (AID 1578);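 note: HEK-293T reporter cells stimulated with the NOD1 agonist gamma-tri-DAP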", "settings": "NOD1-driven NF-kB luciferase reporter cells, at 4 µM, hits give high values", "values": [{"smiles": "Fc1cccc2sc(Nc3nnc(-c4ccccc4)o3)nc12", "inhibition": "52.7%"}, {"smiles": "O=C1N(c2ccccc2)C[C@@H]2C[C@@H](c3cccs3)N3CCC[C@@]123", "inhibition": "-35.1%"}, {"smiles": "O=C(CN1CCOCC1)OCCCc1ccccc1", "inhibition": "-23.1%"}, {"smiles": "CN(C(=S)NC(=O)/C=C/c1ccc(F)cc1)C1CCCCC1", "inhibition": "-22.9%"}, {"smiles": "COc1ccc(C)cc1NC(=O)NNC(=O)C(C)Oc1ccc(F)cc1Cl", "note": "(stereo unspecified)", "inhibition": "-17.8%"}, {"smiles": "COc1cccc(NC(=O)C2CC(=O)N(C)C(=Nc3cccc(F)c3)S2)c1", "note": "(stereo unspecified)", "inhibition": "13.8%"}, {"smiles": "CCOc1ccc(CC(=O)NNC(=S)Nc2ccc(OC)c(OC)c2)cc1", "inhibition": "-36.4%"}, {"smiles": "COc1ccc(/C=C(/NC(=O)c2ccco2)C(=O)N2CCCC2=O)cc1", "inhibition": "-22.3%"}, {"smiles": "Cc1cc2oc(=O)cc(C)c2cc1NC(=O)CCl", "inhibition": "42.5% (active)"}, {"smiles": "Cc1nn(C(C)(C)C)c(OC(=O)c2cccs2)c1Sc1ccccc1", "inhibition": "68.5% (active)"}, {"smiles": "Oc1ccccc1C1Nc2cccc3cccc(c23)N1", "inhibition": "7.9%"}, {"smiles": "Cc1cc(C(=O)N/N=C/c2c(C)nn(-c3ccccc3)c2Cl)n[nH]1", "inhibition": "-4.6%"}, {"smiles": "O=S(=O)(CCSc1nc2ccccc2s1)c1nc2ccccc2s1", "inhibition": "99% (active)"}, {"smiles": "O=C(CSc1nccc(=O)[nH]1)NC1CCCC1", "inhibition": "-1.9%"}, {"smiles": "O=C(N/N=C/C(Br)=C/c1ccccc1)c1cccnc1", "inhibition": "10.1%"}, {"smiles": "CS(=O)(=O)c1ccc(Cl)c(NC(=O)Cc2c(Cl)cccc2Cl)c1", "inhibition": "19.7%"}, {"smiles": "Cc1cccc(C(=O)N2CCN=C2SCc2ccc([N+](=O)[O-])cc2)c1", "inhibition": "41.9% (active)"}, {"smiles": "O=C(Nc1ccc(Br)cc1)c1cc(-c2ccc3c(c2)OCO3)on1", "inhibition": "-33.8%"}, {"smiles": "Cc1c(C(C)C)c(=O)n(-c2ccc(S(=O)(=O)NCc3ccccc3)cc2)n1C", "inhibition": "44.6% (active)"}, {"smiles": "COc1ccc(O)c(-c2[nH]ncc2C(=O)c2cccc(C)c2)c1", "inhibition": "-6.8%"}, {"smiles": "COc1ccc(S(=O)Cc2ccc(C(=O)NCc3cccc(OC)c3)o2)cc1", "note": "(stereo unspecified)", "inhibition": "-16.8%"}, {"smiles": "Cc1sc(NC(=O)CCl)c(C(=O)c2ccccc2)c1C", "inhibition": "60.9% (active)"}, {"smiles": "COC(=O)C(CC(=O)O)NCc1ccco1", "note": "(stereo unspecified)", "inhibition": "-10.9%"}, {"smiles": "O=C(c1ccc(Br)c([N+](=O)[O-])c1)N1CCN(Cc2ccccc2)CC1", "inhibition": "-6.4%"}, {"smiles": "CC(=O)Nc1nnc(CSCc2ccccc2F)s1", "inhibition": "-5.5%"}, {"smiles": "Cc1ccc(S(=O)(=O)N2CCCN(S(=O)(=O)C3CCS(=O)(=O)C3)CC2)cc1", "note": "(stereo unspecified)", "inhibition": "-14.1%"}, {"smiles": "CC(=O)Nc1cccc(NC(=O)COc2ccccc2C)c1", "inhibition": "40.3%"}, {"smiles": "CCOC(=O)CS(=O)(=O)c1nc(-c2ccccc2)cc(C(F)(F)F)n1", "inhibition": "69.2% (active)"}, {"smiles": "O=C(c1cnsn1)N1CCC(CO)(Cc2ccc(Cl)cc2)CC1", "inhibition": "-10.4%"}, {"smiles": "C/C(=N\\NC(=O)c1nn(C)cc1Br)c1ccncc1", "inhibition": "-3.7%"}, {"smiles": "Cc1[nH]c2ccccc2c1C(=O)/C=C\\c1ccccc1Cl", "inhibition": "-16.5%"}, {"smiles": "CC(NC(=O)/C(C#N)=C/c1ccco1)c1ccccc1", "note": "(stereo unspecified)", "inhibition": "-8.1%"}, {"smiles": "O=C(C#Cc1ccccc1)c1ccco1", "inhibition": "72.9% (active)"}, {"smiles": "Cc1ccc(/C=N/N2CCN(C3c4ccccc4-c4ccccc43)CC2)s1", "inhibition": "0.2%"}, {"smiles": "O=C(CCc1nnc(CCCCc2ccccc2)o1)NCCn1cccn1", "inhibition": "-24.1%"}, {"smiles": "O=C(c1ccc(Cn2c(=O)[nH]c3ccccc3c2=O)cc1)N1CCN(c2ccccn2)CC1", "inhibition": "-8.3%"}, {"smiles": "CCCCCN(C(=O)NC(=O)NC(C)CC)S(C)(=O)=O", "note": "(stereo unspecified)", "inhibition": "-3.8%"}, {"smiles": "CC1CC(NC(=O)Cc2ccc(Br)cc2)CC(C)(C)C1", "note": "(stereo unspecified)", "inhibition": "-9.8%"}, {"smiles": "CCOC(=O)c1ccc(NC(=S)N2CCN(CCNC3=CC(=O)CC(C)(C)C3)CC2)cc1", "inhibition": "-30.1%"}, {"smiles": "Cc1cccc(NC(=S)N/N=C(\\c2ccccc2)C(C)C)c1", "inhibition": "-62.9%"}, {"smiles": "O=Cc1cn(CCC(=O)O)nc1-c1cccc2ccccc12", "inhibition": "-38.4%"}, {"smiles": "c1ccc(-n2c(SCC3CCCCO3)nnc2-c2cnccn2)cc1", "note": "(stereo unspecified)", "inhibition": "11.8%"}, {"smiles": "Cc1cc([N+](=O)[O-])ccc1NC(=O)Nc1ccc(F)cc1F", "inhibition": "-5%"}, {"smiles": "CCCCc1c(C)nc2ccc(Br)cc2c1SCCC#N", "inhibition": "19.5%"}, {"smiles": "COc1ccccc1N1CCN(/N=C/c2cc(Br)ccc2F)CC1", "inhibition": "-42.6%"}, {"smiles": "O=C(c1ccco1)N1CCN(c2nc(C3CC3)nc3c2nnn3Cc2ccccc2Cl)CC1", "inhibition": "44.4% (active)"}, {"smiles": "COc1cccc(/C=C/c2n[nH]c(=O)c(C#N)c2C)c1", "inhibition": "-7.2%"}, {"smiles": "O=C(c1ccc2nc(Cc3cccc(Cl)c3)oc2c1)N1CCC[C@H]1CO", "inhibition": "-34%"}, {"smiles": "Cc1ccccc1OCC(=O)N/N=C/c1ccc(N2CCOCC2)o1", "inhibition": "-23.5%"}, {"smiles": "O=c1c2cc(NC(=S)N3CCCCC3)ccc2nc2n1CCCCC2", "inhibition": "-32.7%"}, {"smiles": "Cc1cc(Cl)n2c(nc3ccccc32)c1C#N", "inhibition": "-29.7%"}, {"smiles": "Cc1c(CCC(C)C)c(=O)n2c([nH]c3ccccc32)c1C#N", "inhibition": "91.2% (active)"}, {"smiles": "CC1=CN2C(=N)/C(=C/c3ccc([N+](=O)[O-])o3)C(=O)N=C2S1", "inhibition": "78.2% (active)"}, {"smiles": "COCCC(=O)N1CCC(Oc2ccc(C(=O)N3C[C@@H](C)O[C@@H](C)C3)cc2)CC1", "inhibition": "-23.9%"}, {"smiles": "Cc1cc(C)c(C#N)c(SCC(=O)c2ccccc2)n1", "inhibition": "-26.8%"}, {"smiles": "NNC(=O)CSc1cccc2cccnc12", "inhibition": "-24.8%"}, {"smiles": "CCOc1ccc(N/C(N)=N/c2nc(C)cc(C)n2)cc1", "inhibition": "-34.6%"}, {"smiles": "Cc1cccc(C(=O)Nc2nnc(S(=O)(=O)N3CCC(C)CC3)s2)c1", "inhibition": "21.6%"}, {"smiles": "Cc1ccc(S(=O)(=O)NC(=O)Nc2ccccc2)cc1", "inhibition": "-30.4%"}, {"smiles": "Cc1cc(NC(=O)CC(F)(F)F)n(-c2ccccc2)n1", "inhibition": "-13.5%"}, {"smiles": "CC(=O)Nc1ccc(NC(=O)c2nc(S(=O)(=O)Cc3ccccc3)ncc2Cl)cc1", "inhibition": "11.7%"}, {"smiles": "Cc1cccc(C(=O)NC(=O)Nc2c(C)cc(C)nc2C)c1", "inhibition": "-46.9%"}, {"smiles": "COc1cccc2cc(C(=O)NCc3ccc(C)cc3)c(=N)oc12", "inhibition": "18.3%"}, {"smiles": "CC(NC(=O)Cn1nc(C(=O)O)c2ccccc2c1=O)C12CC3CC(CC(C3)C1)C2", "note": "(stereo unspecified)", "inhibition": "-19.8%"}, {"smiles": "COc1ccc(C(CCN(Cc2ccc(OC)c(OC)c2)C(C)=O)c2ccccc2)cc1", "note": "(stereo unspecified)", "inhibition": "14.5%"}, {"smiles": "O=C1/C(=C/c2ccccc2[N+](=O)[O-])COc2ccccc21", "inhibition": "47.1% (active)"}, {"smiles": "O=C(NCCc1csc(-c2ccccc2)n1)c1c(F)cccc1Cl", "inhibition": "-7.4%"}, {"smiles": "COc1ccc(-c2cnnc(N/N=C/c3ccc(O)cc3)n2)cc1", "inhibition": "-15.9%"}, {"smiles": "O=C1CSc2ccc(C(=O)N3CCN(c4ccccn4)CC3)cc2N1", "inhibition": "0.1%"}, {"smiles": "Cc1n[nH]c(C)c1CCNCc1ccc(OCC(O)CN2CCCCC2)cc1", "note": "(stereo unspecified)", "inhibition": "-21.7%"}, {"smiles": "CN(C(=O)Nc1ccccc1)C1CCCc2ccccc21", "note": "(stereo unspecified)", "inhibition": "-3.4%"}, {"smiles": "CSc1ccc(/C=N/S(=O)(=O)c2ccccc2)cc1", "inhibition": "3.8%"}, {"smiles": "Nc1cc(N)nc(SCC(=O)Nc2ccccc2)n1", "inhibition": "17.4%"}, {"smiles": "O=C1/C(=C/c2ccc(O)cc2)COc2ccccc21", "inhibition": "-6.1%"}, {"smiles": "CCOc1ccc(CCNC(=O)C2CCC(=O)N2C2CCCCC2)cc1OCC", "note": "(stereo unspecified)", "inhibition": "6%"}, {"smiles": "CCOC(=O)C1CCN(C(=O)CSCc2nc(-c3ccc(OCC)cc3)oc2C)CC1", "inhibition": "-2.1%"}, {"smiles": "Cc1ccc(CNS(=O)(=O)c2ccc3c(c2)NC(=O)C(C)S3)cc1", "note": "(stereo unspecified)", "inhibition": "16.1%"}, {"smiles": "CN(C(=O)Nc1ccc(Cl)cc1)c1c2c(nn1C)CCCC2", "inhibition": "-14.8%"}, {"smiles": "CCCCOc1ccc(CN2CCSCC2)cc1", "inhibition": "-28.4%"}, {"smiles": "COc1ccccc1/C(O)=C(\\C#N)c1nc2ccccc2[nH]1", "inhibition": "5.5%"}, {"smiles": "CNC(=O)NC(=O)Cn1cnc2sc(-c3ccccc3)cc2c1=O", "inhibition": "0.3%"}, {"smiles": "Cc1cc(NS(=O)(=O)c2ccc(NC(=S)NC(=O)c3ccncc3)cc2)no1", "inhibition": "-4.1%"}, {"smiles": "COC(=O)c1c(-c2ccccc2)csc1N1C(=O)Nc2ccccc2N1O", "inhibition": "37.8% (active)"}, {"smiles": "O=C(O)c1cccc(N/N=C/c2ccc(-c3ccccc3)cc2)c1", "inhibition": "3.6%"}, {"smiles": "CNC(=S)N/N=C/c1cc(Br)cc(Br)c1O", "inhibition": "73.9% (active)"}, {"smiles": "COc1ccc(N2CCN(C(=O)C(C)(C)Oc3ccc(Cl)cc3)CC2)cc1", "inhibition": "-14.6%"}, {"smiles": "O=C(NCCc1csc(-c2ccccc2)n1)c1c(F)cccc1F", "inhibition": "-19.1%"}, {"smiles": "CCOc1ccc(S(=O)(=O)Nc2cc(C)ccn2)c2ccccc12", "inhibition": "5.2%"}, {"smiles": "O=C(NCCCNC(=O)c1c(F)cccc1F)c1c(F)cccc1F", "inhibition": "1.4%"}, {"smiles": "O=C(c1ccc(Br)cc1)N(c1ccccn1)C1CCCCC1", "inhibition": "-12.8%"}, {"smiles": "CCc1ccc(CNc2ccc3c(c2)ncn3CC)cc1", "inhibition": "-16.7%"}, {"smiles": "CCn1c(SCC(=O)N2CCc3ccccc3C2)nc2sc(C)c(C)c2c1=O", "inhibition": "20.4%"}, {"smiles": "C=C1CCC[C@]2(C)C[C@H]3OC(=O)C(CN(Cc4ccc(OC)c(OC)c4)CC(C)O)[C@H]3CC12", "note": "(stereo partly specified)", "inhibition": "33.5% (active)"}, {"smiles": "NC1=NC(=O)/C(=C/c2cccc(F)c2)S1", "inhibition": "-12%"}, {"smiles": "COc1ccc(OC)c(NC(=O)CNC(=O)Cn2cnc3sc(C)cc3c2=O)c1", "inhibition": "-3.5%"}, {"smiles": "Cc1ccc(N=Cc2sc(O)c3ccccc23)cc1", "inhibition": "-36.5%"}]}]}
